We go through 11 compounds from PubChem BioAssay (EPA / NIEHS).

The nature of assay [1]: CCTE_Shafer_MEA_dev_inter_network_spike_interval_mean: CCTE's Neural Network Formation Assay for Mean Inter-network Spike Interval, Shafer Lab (AID 2284047).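 As to AC50: potency for a decrease in mean inter-network spike interval below DMSO.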 In short, it runs like this: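 Rat cortical cultures, 1.5 x 10^5 cells/well on 48-well MEA plates; continuous exposure days 0–12, medium and compound refreshed DIV 5, 9. Mean time between consecutive network-spike peaks; AUC across DIV 5/7/9/12; DMSO baseline, negative fitting direction.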

A short description of assay [2]: CCTE_Shafer_MEA_dev_network_spike_peak: CCTE's Neural Network Formation Assay for Mean Number of Electrodes in Network Spike, Shafer Lab (AID 2284049).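 As to AC50: fitted for loss of signal meaning fewer electrodes in network spikes than DMSO.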 In short, it runs like this:
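Continuous 12-day exposure of rat cortical cultures, starting at plating, on MEA plates. Endpoint: electrodes participating in network-spike peaks, AUC across DIV 5–12, DMSO as negative control.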

The nature of assay [3]: CCTE_Shafer_MEA_dev_network_spike_duration_std: CCTE's Neural Network Formation Assay for Standard Deviation of Network Spike Duration, Shafer Lab (AID 2284052).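 Also: hits are decreases in network spike duration SD versus DMSO vehicle.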 In outline: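 Read-out is the trapezoidal area-under-the-curve across recordings made on days 5, 7, 9 and 12, fitted in the negative direction against DMSO baseline. Neurons were primary rat cortical cells treated from day 0, with treatment renewed at each feed.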

A short description of assay [4]: CCTE_Shafer_MEA_dev_per_network_spike_spike_number_mean: CCTE's Neural Network Formation Assay for Mean Number of Spikes in a Network Spike, Shafer Lab (AID 2284053).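 As to AC50: fitted as decrease in spikes per network spike relative to DMSO.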 In short, it runs like this: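 Continuous twelve-day exposure of developing rat cortical networks grown over 16 microelectrodes per well; spontaneous firing is captured at four time points, and the per-network-spike spike number is integrated over development by trapezoidal AUC.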

A short description of assay [5]: CCTE_Shafer_MEA_dev_per_network_spike_spike_percent: CCTE's Neural Network Formation Assay for Percent of Spikes in a Network Spike, Shafer Lab (AID 2284054). In outline: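 Primary rat cortical neurons on 16-electrode MEA wells (PEI-coated, laminin at plating), exposed from day 0 with renewal at DIV 5 and 9; spikes within 0.05 s of network-spike peaks over total spikes, AUC across days 5, 7, 9, 12.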

Assay [6] in a line: CCTE_Shafer_MEA_dev_LDH: CCTE's Lactate Dehydrogenase Assay for Cytotoxicity in the Neural Network Formation Assay, Shafer Lab (AID 2284068; active = hit-call score of the fitted dose curve at least 0.9, where 1 is the maximum;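 also: exposure for twelve days from plating with re-dosing on DIV 5 and 9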). In short, it runs like this: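 Cytotoxicity companion to network-formation recordings: rat cortical neurons received compound over 12 days of development, re-dosed at DIV 5 and 9 feeds. Viability was inferred from LDH enzyme activity relative to DMSO.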

Another assay deals with DIO2 (gene 1734). The assay can be described thus: CCTE_GLTED_hDIO2: CCTE's human Deiodinase 2 (DIO2) Inhibition Assay, Great Lakes Toxicology and Ecology Division (GLTED) Lab (AID 2284050; active = hit-call score of the fitted dose curve at least 0.9, where 1 is the maximum). The procedure:
CCTE_GLTED_hDIO2 is a cell-free, single-readout assay designed to test the inhibitory activity of chemicals toward human iodothyronine Deiodinase type 2 (DIO2) enzyme. Enzyme is incubated in presence of test chemical for 3 hours during which uninhibited enzyme liberates free iodide from substrate. Free iodide is measured in a second step using the Sandell-Kolthoff method.CCTE_GLTED_hDIO2 is the assay component measured from the CCTE_GLTED_hDIO2 assay. It is designed to make measurements of enzyme activity, a form of enzyme reporter, as detected with absorbance signals by spectrophotometry.Data from the assay component CCTE_GLTED_hDIO2 was analyzed into 1 assay endpoint. This assay endpoint, CCTE_GLTED_hDIO2, was analyzed in the positive analysis fitting direction relative to DMSO as the negative control and baseline of activity. Using a type of enzyme reporter, loss-of-signal activity can be used to understand changes in the enzymatic activity as they relate to the gene DIO2. Furthermore, this assay endpoint can be referred to as a primary readout, because the performed assay has only produced 1 assay endpoint. To generalize the intended target to other relatable targets, this assay endpoint is annotated to the 'deiodinase' intended target family, where the subfamily is 'deiodinase Type 2'.
Human deiodinase type 2 (hDIO2) assay, developed at Great Lakes Toxicology and Ecology Division (GLTED) within the EPA's Center for Computational Toxicology and Exposure (CCTE), is designed to test the chemicals' ability to inhibit DIO2. Assay is based on iodide release measured by the Sandell-Kolthoff method and is run in 96-well plate format with assay plates run in triplicate (n=3). The method used for the deiodinase assay was largely based on Renko et al. (2012, 2015). These works describe the utilization of the SK reaction to measure deiodinase-liberated iodide in a 96-well-plate format. The SK reaction is based on the reduction of the yellow-colored cerium IV to the non-colored cerium III by arsenic, with the rate of this reaction increased in the presence of iodide in a concentration-dependent manner (Sandell and Kolthoff, 1937). Iodinated test chemicals can interfere as competitive inhibitors, or if the stock chemical has contaminating free-iodide present. Other chemicals, e.g.: nitrite, iron, and thiocyanate can interfere with the Sandell-Kolthoff reaction (see Sandell and Kolthoff, 1937).

Another assay concerns DIO3 (gene 1735). The assay can be described thus: CCTE_GLTED_hDIO3: CCTE's human Deiodinase 3 (DIO3) Inhibition Assay, Great Lakes Toxicology and Ecology Division (GLTED) Lab (AID 2284055; active = hit-call score of the fitted dose curve at least 0.9, where 1 is the maximum;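 as to AC50: potency is for inhibition seen as loss of released iodide signal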). In outline:
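Enzyme activity is tracked as iodide release from substrate by recombinant human DIO3 over 3 h with chemical present. A second Sandell-Kolthoff step converts iodide to an absorbance signal, fitted relative to DMSO.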

Several values for one entry are separate records, joined by “and”; a condition that tells them apart may be missing. Equal values may be shown once. Records with an inconclusive call do not appear. The source holds several records for some structures; these can differ, active in one and inactive in another. Activity calls are given as the source filed them. The calls were made as follows, unless noted: active = hit-call score of the fitted dose curve at least 0.9, where 1 is the maximum; inactive = score below 0.9.

The term AC50 denotes the concentration at which the activity in the assay is half-maximal. Turning to `CCCCC(CC)COC(=O)c1ccccc1C(=O)OCC(CC)CCCC` (centres undefined), the call in assay [1], in assay [3], in assay [4], in assay [5] and in assay [6] was inactive. The AC50 was 15 µM (active) and 423 nM (active) and 8.09 µM (active) in assay [2]; 3.05 µM (active) in assay [3]; 6.42 µM (active) and 4.63 µM (active) in assay [4]; 7.71 µM (active) and 22.4 µM (active) in assay [5]; 11.3 µM (active) in assay [6].
With `COP(=S)(OC)Oc1nc(Cl)c(Cl)cc1Cl`, the compound was classed as inactive in assay [1], in assay [2], in assay [3], in assay [4], in assay [5] and in assay [6].
Turning to `Cc1ccc(-c2c(Cl)nc(C#N)n2S(=O)(=O)N(C)C)cc1`, the compound was classed as inactive (in assay [1]; in assay [3]; in assay [5]; with DIO3 (gene 1735)). Besides, the AC50 was 21.8 µM (active) in assay [2], 81.8 µM (active) in the assay with DIO2 (gene 1734), 14.4 µM (active) in assay [4] and 30.3 µM (active) in assay [6].
Regarding `CNC(=O)ON=CC(C)(C)SC`, the result in assay [1], in assay [2], in assay [3], in assay [5] and in assay [6] was inactive. For the same compound, the AC50 in assay [4] was 0.549 µM (active).
Turning to `CCCN(CCC)c1c([N+](=O)[O-])cc(S(N)(=O)=O)cc1[N+](=O)[O-]`, the values for the AC50 in the assay with DIO2 (gene 1734) and in the assay on DIO3 (gene 1735) were 141 µM (active) and 160 µM (active), respectively.
Turning to `CN(C)C(=S)SSC(=S)N(C)C`, the AC50 is 11.6 nM (active) in assay [1]; 0.0107 µM (active) in assay [2]; 55.7 µM (active) in the assay with DIO2 (gene 1734); 0.00705 µM (active) in assay [3]; 0.00976 µM (active) in assay [4]; 0.00821 µM (active) in assay [5]. Besides, the AC50 in the assay with DIO3 (gene 1735) is 43.1 µM (active); in assay [6], 0.00506 µM (active).
Turning to `CCOC(=O)CC(SP(=S)(OC)OC)C(=O)OCC` (centres undefined), the compound was called inactive in assay [1] and in assay [3]. The AC50 was 14.2 µM (active) and 8.93 µM (active) in assay [2]; 13.3 µM (active) in assay [3]; 13 µM (active) and 8.1 µM (active) in assay [4]; 11 µM (active) and 3.69 µM (active) in assay [5]; 19.9 µM (active) and 24.6 µM (active) in assay [6].
Consider `CO/C=C(/C(=O)OC)c1ccccc1Oc1cc(Oc2ccccc2C#N)ncn1`, for which the AC50 in assay [1] was 1.64 µM (active) and 17 nM (active); in assay [2], 1.48 µM (active) and 1.44 µM (active); in assay [3], 840 nM (active) and 974 nM (active); in assay [4] it was 1.49 µM (active) and 1.1 µM (active); in assay [5], 1.83 µM (active) and 433 nM (active); in assay [6], 507 nM (active) and 1.41 µM (active).
As for `Cc1c(F)c(F)c(COC(=O)C2C(/C=C(\Cl)C(F)(F)F)C2(C)C)c(F)c1F` (centres undefined), the compound was called inactive in assay [1]. Also, the half-maximal activity concentration (AC50) in assay [3] is 0.893 µM (active); in assay [4], 1.98 µM (active); in assay [5], 1.45 µM (active); in assay [6], 18 µM (active).
As for `C=CCC1=C(C)C(OC(=O)C2C(C=C(C)C)C2(C)C)CC1=O` (centres undefined), the call in assay [1], in assay [3], in assay [4] and in assay [5] was inactive. The AC50 was 2.93 µM (active) and 14.8 µM (active) in assay [2]; 44.9 µM (active) in the assay on DIO2 (gene 1734); 24.5 µM (active) in assay [4]; 4.76 µM (active) in assay [5]; 40.9 µM (active) with DIO3 (gene 1735); 23.6 µM (active) in assay [6].
Consider `CCCCOC(=O)c1ccccc1C(=O)OCCCC`, for which the compound was classed as inactive in assay [1], in assay [3] and in assay [5]. The values for the AC50 in assay [2], in assay [4] and in assay [6] were 74.9 µM (active), 72.1 µM (active) and 50 µM (active), respectively.
